Results published in PubChem BioAssay (Tox21).
Results filed as inconclusive are left out. The source made the active and inactive calls. Unless noted, the call rests on the fitted dose curve.

How the values were obtained:
[1] = Nuclear factor erythroid 2-related factor 2/antioxidant responsive element (Nrf2/ARE) small molecule agonists: qHTS cell viability counter screen in human keratinocytes (AID 1919968; active means well fitted cell-killing curve with a large enough effect in the repeat runs; further: nearly all actives have a fitted effect of over 55% in size)
In short: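 KeratinoSens cells (HaCaT keratinocytes stably carrying an ARE-luciferase reporter) were seeded at 1,500 cells/well and rested 5 h at 37 C/5% CO2. They were then exposed to compounds in DMSO for 23 h. Viability was read by CellTiter-Fluor fluorescence after 1 h.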

[2] = Nuclear factor erythroid 2-related factor 2/antioxidant responsive element (Nrf2/ARE) small molecule agonists: luciferase reporter gene qHTS assay in human keratinocytes (AID 1919969); further: nearly all actives have a fitted effect of over 35% in size; further: potency means the concentration at half of the fitted maximal effect
[3] = target: Gonadotropin-releasing hormone receptor (Homo sapiens) (UniProt P30968); assay: Human gonadotropin-releasing hormone receptor (GnRHR) small molecule agonists, calcium flux assay in GnRHR-HEK293 cells (AID 1920063); further: nearly all actives have a fitted effect of over 35% in size
Chain of Gonadotropin-releasing hormone receptor (Homo sapiens) (P30968 whole entry, looked up): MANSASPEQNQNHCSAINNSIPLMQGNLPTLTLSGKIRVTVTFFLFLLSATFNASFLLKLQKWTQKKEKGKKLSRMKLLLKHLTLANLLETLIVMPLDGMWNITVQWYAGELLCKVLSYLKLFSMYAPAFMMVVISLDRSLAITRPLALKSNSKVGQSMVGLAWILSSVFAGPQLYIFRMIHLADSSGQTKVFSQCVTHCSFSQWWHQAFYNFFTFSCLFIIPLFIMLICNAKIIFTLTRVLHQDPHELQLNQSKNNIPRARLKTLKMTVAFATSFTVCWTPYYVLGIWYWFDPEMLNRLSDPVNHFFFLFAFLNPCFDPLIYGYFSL
In short: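 HEK293 cells stably expressing human GnRHR were plated 18 h at 37 °C, loaded with calcium dye 1 h at 37 °C, then given compound in agonist mode; fluorescence (Ex/Em 480/540) read kinetically for 3 min at 1 s intervals.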

[4] = G protein-coupled receptor (GPCR) small molecule agonists, calcium flux assay: HEK293 wild type cell line counter screen (AID 1920065)
In short: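 Cells were plated and cultured 18 h at 37 C/5% CO2, then loaded with calcium dye for 1 h at 37 C. Compounds in DMSO were pin-transferred in agonist mode, and fluorescence (Ex/Em 480/540) was read kinetically for 3 min at 1 s intervals.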

[5] = p53 small molecule agonists, cell-based qHTS assay with human liver microsomes: qHTS cell viability counter screen (AID 1963579); further: nearly all actives have a fitted effect of over 45% in size
In short: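 Cells carrying the p53 response-element beta-lactamase reporter are treated for 16 h at 37 C with test compounds in the presence of human liver microsomes and NADPH (both 0.5 mg/mL final); ATP-based CellTiter-Glo luminescence then reports viability.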

[6] = p53 small molecule agonists, cell-based qHTS assay with rat liver microsomes: qHTS cell viability counter screen (AID 1963580); further: nearly all actives have a fitted effect of over 45% in size
In short: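 Intracellular ATP, by CellTiter-Glo luminescence, defines viability. HCT-116 p53RE-bla cells, 4,000 per well, were compound-treated in the presence of rat liver microsomes and NADPH for 16 h at 37 C.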

[7] = p53 small molecule agonists, cell-based qHTS assay: qHTS cell viability counter screen (AID 1963581); further: nearly all actives have a fitted effect of over 45% in size; further: potency means the concentration at half of the fitted maximal effect
In short: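 p53RE-bla HCT-116 cells were exposed to compounds for 16 h at 37 C; after the beta-lactamase FRET read in the same wells, CellTiter-Glo was added and luminescence (intracellular ATP) read after 30 min at room temperature.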

[8] = target: 5-hydroxytryptamine receptor 2A (Homo sapiens) (UniProt P28223); assay: 5-hydroxytryptamine receptor 2A (HTR2A) small molecule antagonists, cell-based qHTS assay (AID 1963586); further: nearly all actives have a fitted effect of over 45% in size; further: potency means the concentration at half of the fitted maximal effect
Chain of 5-hydroxytryptamine receptor 2A (Homo sapiens) (P28223 whole entry, looked up): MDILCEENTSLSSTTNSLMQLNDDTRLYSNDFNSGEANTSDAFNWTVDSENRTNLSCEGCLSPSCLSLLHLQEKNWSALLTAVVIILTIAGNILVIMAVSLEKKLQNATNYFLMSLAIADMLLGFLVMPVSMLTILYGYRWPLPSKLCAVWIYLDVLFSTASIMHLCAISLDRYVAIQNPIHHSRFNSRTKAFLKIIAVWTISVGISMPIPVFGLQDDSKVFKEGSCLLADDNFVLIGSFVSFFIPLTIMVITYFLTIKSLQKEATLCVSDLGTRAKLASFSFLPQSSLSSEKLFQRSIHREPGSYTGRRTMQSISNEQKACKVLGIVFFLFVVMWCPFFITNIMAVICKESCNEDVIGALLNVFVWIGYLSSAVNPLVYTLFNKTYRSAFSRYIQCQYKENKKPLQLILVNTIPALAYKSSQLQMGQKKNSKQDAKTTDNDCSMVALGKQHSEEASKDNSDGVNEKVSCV
In short: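 Antagonist-mode intracellular calcium assay: DOI (4 nM) added after 5 min compound pre-incubation at room temperature to dye-loaded HTR2A-CHO cells. Fluorescence followed for 3 min, sampled every second.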

[9] = target: 5-hydroxytryptamine receptor 2A (Homo sapiens) (UniProt P28223); assay: 5-hydroxytryptamine receptor 2A (HTR2A) small molecule agonists, cell-based qHTS assay (AID 1963587); further: nearly all actives have a fitted effect of over 30% in size
In short: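 Kinetic calcium-flux fluorescence (2 min, 1 sec intervals) after compound addition in agonist mode. HTR2A-CHO cells were cultured 18 h, then dye-loaded 1 h at 37 C.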

[10] = target: Muscarinic acetylcholine receptor M1 (Homo sapiens) (UniProt P11229); assay: Cholinergic receptor muscarinic 1 (CHRM1) small molecule antagonists, cell-based qHTS assay (AID 1963588); further: nearly all actives have a fitted effect of over 40% in size
Chain of Muscarinic acetylcholine receptor M1 (Homo sapiens) (P11229 whole entry, looked up): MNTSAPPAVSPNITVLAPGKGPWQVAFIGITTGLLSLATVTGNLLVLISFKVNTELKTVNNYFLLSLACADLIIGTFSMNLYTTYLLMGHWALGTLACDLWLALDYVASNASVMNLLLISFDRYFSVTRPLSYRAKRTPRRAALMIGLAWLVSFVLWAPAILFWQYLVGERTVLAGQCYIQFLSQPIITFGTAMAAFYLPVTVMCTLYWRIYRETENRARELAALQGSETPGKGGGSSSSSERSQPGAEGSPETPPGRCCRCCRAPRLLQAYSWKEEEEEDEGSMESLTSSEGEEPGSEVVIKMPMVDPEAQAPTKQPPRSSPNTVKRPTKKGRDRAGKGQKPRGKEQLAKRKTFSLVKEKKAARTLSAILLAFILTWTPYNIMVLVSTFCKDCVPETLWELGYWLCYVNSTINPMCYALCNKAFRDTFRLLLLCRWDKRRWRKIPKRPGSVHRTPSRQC
In short: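 CHRM1-CHO calcium-flux assay, antagonist mode. Cells were seeded 18 h, dye-loaded 1 h at 37 C and given compound for 5 min at RT, then acetylcholine was added at 50nM. FDSS fluorescence was read 3 min; 15 concentrations, three runs.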

[11] = target: Muscarinic acetylcholine receptor M1 (Homo sapiens) (UniProt P11229); assay: Cholinergic receptor muscarinic 1 (CHRM1) small molecule agonists, cell-based qHTS assay (AID 1963589); further: nearly all actives have a fitted effect of over 35% in size
In short: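 CHO cells stably expressing human CHRM1, seeded 18 h at 37 C/5% CO2, dye-loaded 1 h at 37 C, then given compound in agonist mode; intracellular calcium fluorescence read kinetically at 1 s intervals. Fifteen concentrations, three independent runs.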

[12] = cAMP Responsive Elements (CRE) small molecule agonists, cell-based qHTS assay (AID 1963590)
In short: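 CRE-bla HEK 293T cells in DMEM with 10% dialyzed FBS, NEAA, pyruvate and 25 mM HEPES were plated 18 h at 37 C/5% CO2, then exposed to compounds in DMSO for 3 h before LiveBLAzer B/G FRET substrate addition.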

[13] = cAMP Responsive Elements (CRE) small molecule antagonists, cell-based qHTS assay (AID 1963591; active means well fitted inhibition curve with a large enough effect in the signal ratio in the repeat runs, not every such curve was filed as active; the % refers to the signal ratio)
In short: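 CRE-bla HEK293T cells were plated 18 h at 37 °C/5% CO2, pinned with compound in DMSO, then stimulated with NKH477 at 0.25 uM final for 3 h. LiveBLAzer B/G FRET substrate was added and plates incubated 2 h at room temperature.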

[14] = target: Beta-2 adrenergic receptor (Homo sapiens) (UniProt P07550); assay: Adrenergic beta2 receptor (ADRB2) small molecule antagonists, cell-based qHTS assay (AID 1963592); further: series mostly up to about 92 µM; nearly all actives have a fitted effect of over 50% in size
Chain of Beta-2 adrenergic receptor (Homo sapiens) (P07550 whole entry, looked up): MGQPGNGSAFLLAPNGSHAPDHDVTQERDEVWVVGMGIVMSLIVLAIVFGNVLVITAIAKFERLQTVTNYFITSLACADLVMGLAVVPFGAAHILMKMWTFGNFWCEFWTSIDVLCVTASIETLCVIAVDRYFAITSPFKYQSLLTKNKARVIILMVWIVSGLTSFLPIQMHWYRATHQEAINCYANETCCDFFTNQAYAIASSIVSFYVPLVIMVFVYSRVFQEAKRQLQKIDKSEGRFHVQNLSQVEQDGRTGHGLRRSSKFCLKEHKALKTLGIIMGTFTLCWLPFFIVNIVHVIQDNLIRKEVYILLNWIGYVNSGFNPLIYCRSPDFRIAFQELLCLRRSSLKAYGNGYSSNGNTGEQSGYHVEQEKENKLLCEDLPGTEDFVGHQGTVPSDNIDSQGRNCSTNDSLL
In short: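 Cells (CHO, stable ADRB2 overexpression) incubated 18-20hr at 37C; compounds added from DMSO; agonist mix (1nM isoproterenol, 100uM IBMX, 25uM Ro-20-1724) added; 0.5hr RT; d2-cAMP and anti-cAMP-cryptate added; 1hr RT; 665/615 nm read.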

[15] = target: D(2) dopamine receptor (Homo sapiens) (UniProt P14416); assay: Dopamine D2 receptor (DRD2) small molecule agonists, cell-based qHTS assay (AID 1963594); further: nearly all actives have a fitted effect of over 35% in size
Chain of D(2) dopamine receptor (Homo sapiens) (P14416 whole entry, looked up): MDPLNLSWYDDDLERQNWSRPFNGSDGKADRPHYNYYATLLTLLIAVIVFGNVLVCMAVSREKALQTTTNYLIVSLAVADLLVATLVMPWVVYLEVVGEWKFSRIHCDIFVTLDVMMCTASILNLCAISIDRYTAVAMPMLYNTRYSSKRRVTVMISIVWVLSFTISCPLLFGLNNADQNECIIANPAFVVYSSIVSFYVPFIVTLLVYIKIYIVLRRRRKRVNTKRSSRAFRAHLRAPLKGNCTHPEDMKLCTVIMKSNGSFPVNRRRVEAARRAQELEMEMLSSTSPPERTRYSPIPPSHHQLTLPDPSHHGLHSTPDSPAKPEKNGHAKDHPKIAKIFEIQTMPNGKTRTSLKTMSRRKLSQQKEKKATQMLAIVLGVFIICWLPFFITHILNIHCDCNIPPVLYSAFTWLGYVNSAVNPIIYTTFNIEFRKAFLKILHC
In short: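 cAMP accumulation in DRD2-HEK293 cells measured by HTRF after 1 h detection; compounds added 10 min before NKH477 (200nM […]) forskolin-analogue stimulation, 30 min at room temperature, with Ro20-1724 present at 0.1 mM final.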

[16] = target: D(2) dopamine receptor (Homo sapiens) (UniProt P14416); assay: Dopamine D2 receptor (DRD2) small molecule antagonists, cell-based qHTS assay (AID 1963595; active means well fitted inhibition curve with a large enough effect in the signal ratio in the repeat runs, with a control signal flat; the % refers to the signal ratio)
In short: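 Human DRD2 antagonist qHTS measuring cAMP by HTRF. The cells are exposed to compound for 10 min, then to NKH477 (200 nM) and quinpirole (12 nM) for 30 min at RT, with Ro20-1724 (0.1 mM) present throughout.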

[17] = target: Beta-2 adrenergic receptor (Homo sapiens) (UniProt P07550); assay: Adrenergic beta2 receptor (ADRB2) small molecule agonists, cell-based qHTS assay (AID 1963593);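 further: CHO cells stably overexpressing human ADRB2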
In short: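 CHO cells stably over-expressing ADRB2 were plated overnight at 37C, then dosed with compounds plus a stimulation mix containing 100uM IBMX and 25uM Ro-20-1724 for 0.5hr at room temperature. cAMP was measured by HTRF competition, 1hr.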

[18] = p53 small molecule agonists, cell-based qHTS assay with rat liver microsomes (AID 1963578)
In short: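 Read-out is beta-lactamase reporter fluorescence (LiveBLAzer, 2 h, room temperature, dark) in p53RE-bla cells treated 16 h at 37 C with compound, rat liver microsomes and NADPH, both 0.5 mg/mL final.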

Measured: Potency

O=C(Nc1ccccc1)OCC(CN1CCCCC1)OC(=O)Nc1ccccc1 (stereo not given)
active: [7] 12.6 µM
not listed: [17] | [18]
inactive: all other assays above

CN(C)CCN(C)CCO
active: [8] 9.4 µM
not listed: [18]
inactive: all other assays above

CNC1CCCN(c2c(F)cc3c(=O)c(C(=O)O)cn(C4CC4)c3c2OC)C1 (stereo not given)
not listed: [15] | [17] | [18]
inactive: all other assays above

Cc1ccc(S(=O)(=O)NC(=O)NC2CCCCC2)cc1
not listed: [6] | [8] | [17] | [18]
inactive: all other assays above

CC(C)c1ccc2ncccc2c1
not listed: [13] | [17] | [18]
inactive: all other assays above

CN(C)c1ccc(N=NS(=O)(=O)O)cc1
active: [2] 25.6 µM
inactive: [1] | [3] | [4] | [18] | [5] | [6] | [8] | [10] | [11]

Nc1nc2ccc(OC(F)(F)F)cc2s1
inactive: [1] | [2] | [3] | [4] | [18] | [6] | [12] | [13] | [14] | [16]

O=CNc1ccccc1
not listed: [9] | [10] | [16] | [17] | [18]
inactive: all other assays above
